Test results as given in PubChem BioAssay.
Where “and” joins values, the source holds several entries; their conditions need not be identical. Equal entries are not always repeated. Unmarked numbers belong to inactive results.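 Rule for the calls: active = differentiation response of at least 50%, scaled between solvent and reference control, from cells with both markers; inactive = the rest.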

Assay: AML differentiation inducers, ER-HoxA9 marrow cells – cell-based, GFP/MAC1 double positive, flow cytometry, validation set, primary screen (AID 588685);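 note: compound exposure lasts four days before antibody staining and flow analysis; 0% = DMSO wells and 100% = 5 µM fulvestrant positive control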
Details: active compounds read high, normalized: vehicle 0, fulvestrant 100

Row | Structure (SMILES) | differentiation response
1 | O=C(Cc1ccccc1[N+](=O)[O-])NCc1ccncc1 | -15.2%
2 | Cn1nc(-c2ccc(Cl)cc2)nc2c(=O)n(C)c(=O)nc1-2 | -4.99%
3 | O=C(O)CCCCCNC(=O)Nc1ccc2c(c1)OCCO2 | -3.28%
4 | COc1ccc(S(N)(=O)=O)cc1C(N)=O | -4.64%
5 | Cc1occc(=O)c1O | -4.91%
6 | C[C@]12CCC3C(CC=C4C[C@@H](O)CC[C@@]43C)C1CCC2[C@]1(C)CCC(=O)O1 (some centres undefined) | -15.2%
7 | CC(=O)N(CCC1(c2ccc(C)cc2)CCOC(C(C)C)C1)Cc1ccco1 (centres undefined) | -1.64%
8 | O=C(CCc1ccccc1)Nc1ccccc1C(F)(F)F | 0.24%
9 | CN(C)C(=O)Oc1cccc([N+](C)(C)C)c1 | -0.06% and -15.2%
10 | CCOc1ccc(C(NC(C)=O)c2ccc(OC)c(OC)c2)cc1 (centres undefined) | 0%
11 | COc1ccccc1N=CC1=C(O)CC(c2ccccc2)CC1=O (centres undefined) | 2.46%
12 | O=C1CC(c2ccc(O)cc2)Oc2cc(O)cc(O)c21 (centres undefined) | 1.22%
13 | O=C(NCCO)c1ccc(Cl)c(Cl)c1 | -10.4%
14 | N/C(Cc1ccc(Cl)cc1Cl)=N\OC(=O)c1ccc(Br)o1 | 2.4%
15 | CC1=NN(C(=O)c2ccc(Br)cc2)C(O)(c2ccccc2)C1 (centres undefined) | -4.57%
16 | Clc1cc(-c2ccc(/C=N/n3cnnc3)o2)ccc1Br | -4.57%
17 | O=c1oc2c(CN3CCCCC3)c(O)ccc2c2c1CCCCC2 | 8.59%
18 | Cc1ccc(-c2nnc(-c3ccc4c(c3)OCO4)o2)cc1 | -0.06%
19 | CC1(C)CC(=O)c2cn3c(nc2C1)nc1ccccc13 | -6.03%
20 | COc1ccc(C(=O)N2c3cc4c(cc3C(C)=CC2(C)C)OCO4)cc1 | -1.71%

Row | Structure (SMILES) | differentiation response
21 | CCc1oc2ccccc2c1C(=O)c1cc(Br)c(O)c(Br)c1 | 9.83%
22 | Cc1oc2cc(O)cc(O)c2c(=O)c1-c1ccc2c(c1)OCCCO2 | 12%
23 | CCCC(=O)Nc1ncnc2c1ncn2[C@@H]1O[C@@H]2COP(=O)(O)O[C@H]2[C@H]1OC(=O)CCC | 5.73%
24 | O=C(Cc1ccccc1)NCC(=O)OCC(=O)c1ccccc1Cl | -0.82%
25 | CC/C(=C(\c1ccc(O)cc1)c1ccc(OCCN(C)C)cc1)c1ccccc1 | -3.11%
26 | CC(C)(C)C(=O)Nc1cccc(OC(F)(F)C(F)Cl)c1 (centres undefined) | 11.8%
27 | Cc1ccc(/C(=C\CN2CCCC2)c2ccccn2)cc1 | -19.2%
28 | CC(C)(C)c1ccc(/C=C/C(=O)N2CCCCC2)cc1 | 8.8%
29 | Cn1c(=O)[nH]c(=O)c2c1nc(NCc1ccco1)n2CCCc1ccccc1 | -3.67%
30 | CN(C)CCOC(=O)C(c1ccccc1)C1(O)CCCC1 (centres undefined) | -6.55%
31 | COc1ccccc1C(=O)Oc1ccc2c(c1)O/C(=C\c1ccncc1)C2=O | 10.8%
32 | CC(=O)CCCCn1c(=O)c2c(ncn2C)n(C)c1=O | 20.8%
33 | CS(=O)c1ccccc1O (centres undefined) | 3.45%
34 | COc1cccc(OCc2nnc(-c3cccs3)o2)c1 | -0.06%
35 | CCOC(=O)C(=O)N1CCN(c2ccccc2OC)CC1 | -8.96%
36 | COc1ccc(CCN2C(=O)CSC2c2ccc(OC)c(OC)c2)cc1OC (centres undefined) | 21.6%
37 | CCCCCCCC(=O)OCC(O)CO (centres undefined) | 2.2%
38 | CN1CCN(C2=Nc3ccccc3Oc3ccc(Cl)cc32)CC1 | -0.82%
39 | Cc1ccc(CN2CCN(CCCc3ccccc3)CC2CCO)cc1 (centres undefined) | 10%
